aSyn yeast inh – qHTS of alpha-syn Inhibitors. Yeast expressing alpha-synuclein, growth rescue, BacTiter-Glo, 24 h. Potency, µM (top dose mostly 46.1 µM), for the others: at the highest dose growth rescue (activation), actives largely listed as activators. 0.14% of 370,000 active; note: % of control where 0% means no effect; nearly all actives have a fitted effect of over 65% in size
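Screening used galactose-induced yeast with toxic alpha-synuclein levels, exposed to compound for 24 hr at 30 deg C. Cell growth, read with BacTiter-Glo luminescence, gave the measured signal.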
Mito fusion yeast – qHTS Assay for Small Molecule Inhibitors of Mitochondrial Division or Activators of Mitochondrial Fusion | S. cerevisiae fusion-defective mutant growth rescue, CellTiterGlo 48 h | Potency, µM (series often up to 46.1 µM), without a hit: at the highest dose growth rescue (activation), actives largely listed as activators | 0.23% of 320,000 active | AID 485298, 2010; note: % of control where 0% means no effect; nearly all actives have a fitted effect of over 45% in size
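Temperature-sensitive fusion-defective S. cerevisiae (e.g. fzo1-1, mgm1-5) were grown with compound in YPEG medium (3% ethanol, 3% glycerol) for 48 hours at 37C. Growth rescue was measured as viability by CellTiterGlo luminescence after 10 minutes at ambient.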
TDP43 rescue – qHTS of TDP-43 Inhibitors | Potency, µM (titrated, usually from 46.1 µM), without a hit: at the highest dose growth rescue (activation), actives largely listed as activators | 1.8% of 410,000 active | TDP-43 expressing yeast growth rescue, BacTiter-Glo, 24 h | AID 652104, 2013; note: % of control where 0% means no effect; nearly all actives have a fitted effect of over 50% in size
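Yeast expressing TDP-43 (pregrown in raffinose, seeded at OD600=0.02 in galactose medium) exposed to compounds 24 hr at 30 deg C. Growth read by BacTiter-Glo luminescence; rescue of toxicity appears as increased signal.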
FUS suppressor – qHTS for Suppressors of FUS Proteinopathy: Primary screen using FUS-linked yeast assay; AID 1347120, 2019; Potency, µM (series often up to 76.6 µM), hits mostly activators; 0.24% of 390,000 active; S. cerevisiae FUS-expressing, growth rescue, OD600, 24 h;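 note: plate controls were DMSO vehicle for no effect and reference control for full effect; nearly all actives have a fitted effect of over 55% in size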
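Restored growth of FUS-toxic S. cerevisiae, read as 600 nm absorbance after 24 h at 30C in galactose medium (starting OD 0.005). Controls CP55940 and DMSO.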
Abeta rescue – qHTS for compounds that reverse cellular toxicity of Amyloid beta (A-beta) peptide in yeast: Primary Screen; 0.063% of 410,000 active; Potency, µM (doses to about 46.1 µM), hits mostly activators; AID 1347071, 2019; yeast expressing A-beta42, growth rescue, OD600, 48 h; response scale: 0% DMSO, 100% iron-clioquinol control; note: nearly all actives have a fitted effect of over 55% in size
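Yeast growth medium received pinned compounds, then yeast cells expressing toxic A-beta were added; plates incubated at 30 C for 48 hr. Growth read as absorbance at 600 nm, normalized to DMSO and equimolar FeCl3 plus clioquinol controls.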
* marks the source's active call; other numbers are inactive results; i = inactive; ? = inconclusive; / = no result shown. Sampled rows, rich in hits. Any-hit rate of the full collection: about 2.2%. Calls come from the whole dose curve; as a rule, active = well fitted curve in the direction sought with a large enough effect; inconclusive = small, poorly fitted or top-dose-only effect, or another doubt; inactive = no such curve, though single readings can be large; an effect the other way counts as inactive or inconclusive. Potency is the fitted concentration of half-maximal effect.

SMILES | aSyn yeast inh | Mito fusion yeast | TDP43 rescue | FUS suppressor | Abeta rescue
COc1ccccc1-c1cc2nc(NCCOc3ccccc3)ccn2n1 | 14% | / | 25µM* | i | i
Cc1cccc(Cn2c(COc3ccccc3)nc3ccccc32)c1 | ? | / | 18µM* | i | i
COc1ccc(C(=S)N2CCN(c3ccccc3Cl)CC2)cc1OC | 5% | 18% | 11µM* | i | i
CCC(=O)OCn1nnc2ccccc2c1=O | 0% | 7% | 14% | i | i
Cc1ccc2nc3ccc(N4CCCCCCC4)nn3c(=O)c2c1 | -10% | 2% | 22µM* | i | i
CCNC1=C(Cl)C(=O)c2ccccc2C1=O | 3% | -19% | 13µM* | i | i
CC(C)CN(CC(C)C)c1nc(-c2ccc(Cl)cc2)nc2ccccc12 | -2% | / | 35µM* | i | i
COc1ccc(-n2c(/C=C(\C)O)nc(=O)c3c(C)cc(C)nc32)cc1 | -14% | 20µM* | -21% | i | i
COc1ccc(-c2nc(CSCC(=O)N3CCN(c4ccccc4F)CC3)c(C)o2)cc1 | / | / | 0% | ? | i
Cc1cccc2c(C(=O)N3CCN(C(=O)c4ccco4)CC3)cc(-c3cccc(Br)c3)nc12 | 11% | 5% | 28µM* | i | i
Cc1c(NC(=O)CSc2ccc(Cl)cc2)cccc1-c1nc2ncccc2o1 | 2% | 2% | 14µM* | i | i
Cc1ccc(S(=O)(=O)NCCC(=O)N2CCN(c3ccccc3)CC2)cc1C | 17% | / | ? | i | i
Cc1cccc(CC2C(=O)Nc3ccccc32)c1 (stereo not drawn) | / | / | ? | i | i
O=C(COC(=O)c1ccc2ncsc2c1)Nc1cccc(Cl)c1 | -9% | 19% | ? | / | i
CCn1nc(C)c2c(-c3ccccc3)cc(=O)n(C(C)C(=O)NCCC(C)C)c21 (stereo not drawn) | / | / | ? | i | i
COc1ccc(OC)c(C2=CC(=O)C[C@H](c3ccc4c(c3)OCO4)C2)c1 | 2% | ? | 25µM* | ? | i
Cn1c(=O)n(C)c2cc(NS(=O)(=O)c3ccc(F)cc3)c(NCc3ccccc3)cc21 | / | / | 11% | i | i
COc1ccc(C(=O)O/N=C(\N)c2ccccc2)cc1OC | -25% | ? | ? | i | i
COc1ccccc1CNC(=O)CCC1N=C2c3ccccc3N=C(SCc3ccc(C)cc3C)N2C1=O (stereo not drawn) | / | / | ? | ? | i
Fc1ccc(C2=CC(c3ccc(Br)o3)n3ncnc3N2)cc1 (stereo not drawn) | -5% | 13% | 18µM* | / | i
C=C(C)COc1ccc(-c2ncncc2-c2ccc(Br)cc2)c(O)c1 | -11% | -20% | 8% | i | i
COc1ccc(NC(=O)c2nc(S(C)(=O)=O)ncc2N(Cc2ccc(C)cc2)Cc2ccco2)cc1Cl | / | / | 19% | ? | i
Cc1nc2ccc(NC(=O)c3ccc4ccccc4n3)cc2s1 | -4% | 4µM* | 13% | i | i
COc1ccc2oc(C(=O)N3CCCc4ccccc43)c(C)c2c1 | -15% | ? | 16µM* | i | i
N#Cc1ccc(S(=O)(=O)N2CCC(Oc3cccc(C(F)(F)F)c3)CC2)cc1 | / | / | 7% | i | i
SMILES | aSyn yeast inh | Mito fusion yeast | TDP43 rescue | FUS suppressor | Abeta rescue
O=C1c2ccccc2C(=O)N1C1C=CC=CC=C1 | ? | / | 25µM* | i | i
C#CCOCCOCCOCCNc1nc(N2CCN(C(=O)CCCCCCCCCCNC(=O)[C@@H](CCSC)n3cc(CCO)nn3)CC2)nc(N2CCN(C(=O)CCCCCCCCCCNC(=O)[C@H](CO)n3cc(CCCCCN)nn3)CC2)n1 | -37% | -15% | 9% | ? | i
COc1ccc2nc(-c3ccccc3)cc(C(=O)OCC(=O)N3CCCCC3)c2c1 | 17% | ? | ? | ? | i
Cc1ccc(C)c(NC(=O)CN2C(=O)CCc3cc(S(=O)(=O)N4CCCCC4)ccc32)c1 | / | / | -3% | ? | i
CN(Cc1ccco1)S(=O)(=O)c1ccc(CN2C(=O)c3cccnc3C2=O)s1 | ? | -5% | 18µM* | i | i
CCc1nnc(NC(=S)Nc2ccccc2)s1 | -9% | -3% | 13µM* | i | ?
O=C(OCCN1CCCC12CCC(c1ccccc1)CC2)c1ccccc1 (stereo not drawn) | / | / | / | i | /
